In PubChem BioAssay (Tox21):
Records with an inconclusive call do not appear. Calls of active or inactive are those of the source. Calls follow the shape of the dose curve; as a rule, active = well fitted cell-killing curve with a large enough effect in the repeat runs; inconclusive = weak or mixed curves, or effect the other way; inactive = no such curve, though single readings can be large or run the other way.
% is scaled to controls: 0 for no effect and ±100 for the full control effect.

Test: qHTS assay to identify small molecule agonists of the RXR signaling pathway - cell viability counter screen (AID 1159529); also: nearly all actives have a fitted effect of over 50% in size
Conditions: RXR-alpha-bla HEK293T viability, CellTiter-Glo, 16 h; series mostly up to 76.8 µM; activity change, negative = cytotoxicity: at the top concentration
Text: National Center for Advancing Translational Sciences [NCATS]
NIH Chemical Genomics Center [NCGC]
U.S. Environmental Protection Agency [EPA]
National Institutes of Environmental Health Sciences [NIEHS]
National Toxicology Program [NTP]
U.S. Food and Drug Administration [FDA]
The Retinoid X receptor (RXR), a nuclear hormone receptor expressed in liver, spleen, placenta, epidermis, central nervous system. These receptors are able to form homo and heterodimers with other nuclear receptors and due to this heterodimerizing ability, RXR functions as master regulators producing diverse physiological effects. Three subtypes of RXR exist; alpha, beta and gamma. Retinoid X receptor alpha (RXR-alpha) has potential roles in metabolic signaling pathways, skin alopecia, dermal cysts, cardiac development, insulin sensitization etc. Therefore screening environmental chemicals on RXR-alpha signaling can be used for the studies focused on such therapeutic applications. For quantification of RXR-alpha ligands signaling, GeneBLAzer RXR alpha-UAS-bla HEK 293T (Life Technologies, Carlsbad, CA) cells containing a beta-lactamase reporter-gene under control of Retinoid X receptor-alpha response element were used to screen Tox21 10K library. The cytotoxicity of the Tox21 compound library against the RXR-alpha HEK 293T cell line was tested in parallel by measuring cell viability using CellTiter-Glo assay (Promega Corporation, Madison, WI) in the same wells.
Tox21 Assay Protocol Summary:
RXR-alpha HEK 293T cells were dispensed at 2,000 cells/6 uL of assay medium containing 2% charcoal-stripped FBS using a Multidrop Combi (ThermoFisher Scientific, Waltham, MA) dispenser. The assay was performed in black wall/clear-bottom 1536-well plates (Greiner Bio-One North America Inc. Monroe, NC). Tetraoctyl ammonium bromide was used as a positive control in the cytotoxicity screen. After the assay plates were incubated at 37 C and 5% CO2 for 5 hr, 23 nL of compounds dissolved in DMSO, positive control or DMSO only were transferred to the assay plate by a Pintool station (Kalypsys, San Diego, CA). The assay plates were incubated at 37 C and 5% CO2 for 16 hr. One uL of LiveBLAzer B/G FRET substrate (Life Technologies) was added using a Flying Reagent Dispenser (FRD) (Aurora Discovery, San Diego, CA) and the plates were incubated at room temperature for 2 hr. Fluorescence intensity (405 nm excitation, 460/530 nm emission) was measured using an Envision plate reader (PerkinElmer, Shelton, CT). For cytotoxicity, 4 uL/well of CellTiter-Glo reagent was added into the assay plates using an FRD. After 30 min incubation at room temperature, the luminescence intensity was measured using a ViewLux plate reader (PerkinElmer).
For `Nc1ccc(S(=O)(=O)Nc2ccccn2)cc1`, the “activity change, negative = cytotoxicity” value was -1.06% [at 35.3 µM] (inactive). For `CCCC(C)CC` (stereo not given), the “activity change, negative = cytotoxicity” value was -0.867% (inactive). In the case of `CCC(C)N` (stereo not given), the “activity change, negative = cytotoxicity” value is reported as -0.977% (inactive). In the case of `COc1ccc(OC)c(NC(=O)CC(C)=O)c1`, the “activity change, negative = cytotoxicity” value is reported as 5.16% (inactive). For `CC(C)CCCCCCOC(=O)C1CCCCC1C(=O)OCCCCCCC(C)C` (stereo not given), the “activity change, negative = cytotoxicity” value was 0.187% (inactive). In the case of `CO[Si](CCCCl)(OC)OC`, the “activity change, negative = cytotoxicity” value is reported as 2.1% (inactive). With `Cc1ccccc1C(=O)N1CC/C(=N\OS(=O)(=O)O)c2ccc(Cl)cc21` the “activity change, negative = cytotoxicity” value was 1.37% [at 35.3 µM] (inactive). With `COc1ccc(N=Nc2cc(C)c(N=Nc3ccc(S(=O)(=O)O)cc3)cc2OC)cc1` the “activity change, negative = cytotoxicity” value was 2.44% (inactive). With `Cc1nc(C)nc(N2C[C@@H](C)N(c3ccnc([C@@H](C)O)n3)[C@@H](C)C2)n1` the “activity change, negative = cytotoxicity” value was -8.84% [at 35.3 µM] (inactive). For `FC(F)(F)/C(=N\OCC1OCCO1)c1ccc(Cl)cc1`, the “activity change, negative = cytotoxicity” value was 1.54% (inactive). With `CCCCCCCCCCCCC` the “activity change, negative = cytotoxicity” value was 6.68% (inactive). In the case of `CCOC(=O)CC#N`, the “activity change, negative = cytotoxicity” value is reported as 9.27% (inactive). For `CCCCCC(=O)OCC`, the “activity change, negative = cytotoxicity” value was -0.0555% (inactive). For `CCCCC(CC)COC(=O)c1ccccc1` (stereo not given), the “activity change, negative = cytotoxicity” value was -4.57% (inactive). With `O=C(O)CCNC(=O)c1ccccc1` the “activity change, negative = cytotoxicity” value was 0.133% [at 35.3 µM] (inactive). For `CC(C)C(=O)Nc1cccc(C(F)(F)F)c1`, the “activity change, negative = cytotoxicity” value was 1.26% [at 35.3 µM] (inactive). For `O=c1[nH]c(=O)c2[nH]c(=O)[nH]c2[nH]1`, the activity change, negative = cytotoxicity was 9.18% [at 6.97 µM] (inactive). For `CC(C)COC(=O)COc1ccc(Cl)cc1Cl`, the “activity change, negative = cytotoxicity” value was -0.024% (inactive). With `OC[C@@H](O)[C@H](O)[C@@H](O)[C@@H](O)CO` the “activity change, negative = cytotoxicity” value was 2.89% (inactive). With `CCC1COC(=O)O1` (stereo not given) the “activity change, negative = cytotoxicity” value was 3.4% (inactive). In the case of `O=C(COCCOCCOCC(=O)Nc1c(I)cc(I)c(C(=O)O)c1I)Nc1c(I)cc(I)c(C(=O)O)c1I`, the “activity change, negative = cytotoxicity” value is reported as 10.1% [at 35.3 µM] (inactive). With `CC(C)CCO` the “activity change, negative = cytotoxicity” value was 8.19% (inactive). In the case of `CCC1Nc2cc(Cl)c(S(N)(=O)=O)cc2S(=O)(=O)N1` (stereo not given), the “activity change, negative = cytotoxicity” value is reported as -4.49% [at 35.3 µM] (inactive). In the case of `C=C(C)[C@@H]1CC[C@@H](C)C[C@@H]1O`, the “activity change, negative = cytotoxicity” value is reported as -3.55% (inactive). With `CCCCCCCC/C=C\CCCCCCCC(=O)OC[C@@H](O)[C@H]1OC[C@H](O)[C@H]1O` the “activity change, negative = cytotoxicity” value was -0.589% (inactive). For `CC(=O)/C=C/c1ccco1`, the “activity change, negative = cytotoxicity” value was 12.1% (inactive). For `Nc1ccc(C(=O)OCC(O)CO)cc1` (stereo not given), the “activity change, negative = cytotoxicity” value was 1.58% [at 35.3 µM] (inactive). With `NCCc1ccn[nH]1` the “activity change, negative = cytotoxicity” value was -10.9% [at 35.3 µM] (inactive). In the case of `Cc1ccc(C(=O)C(=O)O)cc1C`, the “activity change, negative = cytotoxicity” value is reported as -3.38% [at 35.3 µM] (inactive). With `CCC(C)(C)C1CCC(=O)CC1` the “activity change, negative = cytotoxicity” value was -3.8% (inactive). With `NS(=O)(=O)c1ccccc1OC(F)(F)F` the “activity change, negative = cytotoxicity” value was 11.9% (inactive). For `CCCCCCCCCCCCOC(C)=O`, the “activity change, negative = cytotoxicity” value was -1.13% (inactive). In the case of `CCCCCC1CCCC(=O)O1` (stereo not given), the “activity change, negative = cytotoxicity” value is reported as 0.739% (inactive). With `Cc1cc(O)c2c(c1)C(=O)c1cccc(O)c1C2=O` the “activity change, negative = cytotoxicity” value was -11.6% [at 35.3 µM] (inactive). For `CC1(N)CCC(C(C)(C)N)CC1` (stereo not given), the “activity change, negative = cytotoxicity” value was -18.2% (inactive). For `CC1=NN(c2ccc(S(=O)(=O)O)cc2)C(=O)C1N=Nc1ccccc1` (stereo not given), the “activity change, negative = cytotoxicity” value was -2.26% (inactive). In the case of `CCCCC/C=C/CC(=O)OC`, the “activity change, negative = cytotoxicity” value is reported as -1.45% (inactive). With `CCCCC(CC)CNC(=O)CC(C)OC(=O)CCC(=O)O` (stereo not given) the “activity change, negative = cytotoxicity” value was -3.56% [at 35.3 µM] (inactive). In the case of `NS(=O)(=O)c1cc2c(cc1Cl)NC(CC1CCCC1)NS2(=O)=O` (stereo not given), the “activity change, negative = cytotoxicity” value is reported as 4.75% [at 35.3 µM] (inactive). For `C=C[Si](C)(C)O[Si](C)(C)C=C`, the “activity change, negative = cytotoxicity” value was 5.8% (inactive).
